# Assay results as given in PubChem BioAssay (NCATS).
# Results filed as inconclusive are left out. Entries that show only a call come without a potency. Activity calls are given as the source filed them. Unless noted, the call rests on the fitted dose curve; in most records, active means well fitted curve in the direction sought with a large enough effect; inconclusive means small, poorly fitted or top-dose-only effect, or another doubt; inactive means no such curve, though single readings can be large; an effect the other way counts as inactive or inconclusive.
# What was measured:
# [1] = AP1 Signaling Pathway (AID 357; active means well fitted curve in either direction with a large enough effect, not every such curve was filed as active;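 further: ME-180 reporter cells stimulated with EGF at its EC50 level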); details: ME-180 AP-1-bla reporter, EGF-induced, beta-lactamase ratio, 5 h; at 38 µM (top of the series)
# Procedure, shortened: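 Titration-series screen for positive or negative modulators of EC50 EGF-induced signaling in ME-180 cells carrying an AP-1-driven beta-lactamase reporter. After 5 hours at 37 degrees Celsius, CCF4 460nm/530nm emission ratio gave %Activity; AC50 values derived.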
# [2] = molecular target: Cytochrome P450 1A2 (Homo sapiens) (UniProt P05177); assay: p450-cyp1a2 (AID 410; calls by dose curve)
# Procedure, shortened: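 Human CYP1A2 (20nM) demethylated Luciferin-ME at its Km (100uM) in 100mM KPO4. After 10 min compound preincubation, NADPH regeneration ran the reaction 60 min at room temperature. Luciferin was read by luminescence, normalized to 57 uM furafylline.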
# [3] = Stat Signaling Pathway (AID 446; active means well fitted curve in either direction with a large enough effect, not every such curve was filed as active;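 further: ME-180 cervical cancer cells given 40 pM IL-6 alongside compound; SIE-controlled beta-lactamase reporter measured as 460/530 nm FRET emission ratio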); details: ME-180 SIE beta-lactamase reporter, IL-6 stimulated, 5 h; at 38 µM (top of the series)
# Procedure, shortened: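 ME-180 SIE-bla cells; overnight plating; cpd + IL-6 40 pM, 5 h, 37 C; LiveBLAzer 2.5 h RT; 460/530 nm emission ratio. Normalized to 300 pM IL-6 and 125 nM JAK inhibitor controls.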
# [4] = molecular target: Glucocorticoid receptor (Homo sapiens) (UniProt P04150); assay: GR-GFP Redistribution (AID 450;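 active means compounds whose dose series gives a full or clear partial fitted curve of increased nuclear translocation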; further: potency means the concentration at half of the fitted maximal effect); details: U2OS GR-GFP nuclear translocation, laser cytometry, 2 h
# [5] = molecular target: Mitogen-activated protein kinase 10 (Mus musculus) (UniProt Q61831); assay: JNK3 AlphaScreen Assay (AID 530; active means well fitted curve in either direction with a large enough effect, not every such curve was filed as active;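 further: kinase came from lysate of stimulated human HepG2 cells; signal reports phosphorylation of biotinylated GST-cJun 1-79 at Ser73 with 10 µM ATP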)
# Procedure, shortened: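 Room-temperature AlphaScreen kinase assay; pre-activated HepG2 lysate as JNK3 source, biotin-GST-cJun(1-79) substrate, 10 uM ATP, compound 15 min preincubation.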
# [6] = molecular target: 3',5'-cyclic-AMP phosphodiesterase 4B (Homo sapiens) (UniProt Q07343); assay: qHTS Assay for Inhibitors of PDE-IV (AID 607; active means well fitted activation curve with a large enough effect in the main read-out, with a control signal flat, not every such curve was filed as active)
# Procedure, shortened: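 ACTOne HEK293 cells carry a modified cAMP-gated CNG channel and express endogenous PDE4; plated 1000 cells/well, compounds up to 22.9 uM final. Membrane-potential dye fluorescence (ex 535/em 590) was read; parental cells received 10 uM forskolin + 100 uM RO 20-1724.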
# [7] = molecular target: Guanine nucleotide-binding protein G(i) subunit alpha-1 (Homo sapiens) (UniProt P63096); assay: qHTS Assay for Inhibitors of RGS12 GoLoco Motif Activity (Green Fluorophore) (AID 879);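 further: negative values mean loss of peptide binding seen as reduced polarization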
# Procedure, shortened: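 Fluorescence polarization assay: 50 nM Gαi1 with 10 nM FITC-labeled RGS12 GoLoco peptide in 10 mM Tris pH 7.5, 150 mM NaCl, 0.1 mM GDP, 0.05% NP40, 10 min at room temperature with compound.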
# [8] = molecular target: Cytochrome P450 3A4 (Homo sapiens) (UniProt P08684); assay: qHTS Assay for Activators of Cytochrome P450 3A4 (AID 885); further: nearly all actives have a fitted effect of over 65% in size
# Procedure, shortened: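 20nM CYP3A4 + 25uM Luciferin-PPXE (=KM), 200mM KPO4; cpd 10 min RT; NADPH regen, 60 min RT; stop w/ detection buffer, 20 min; luminescence. Normalized to 57 uM ketoconazole.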
# [9] = molecular target: Cytochrome P450 2D6 (Homo sapiens) (UniProt P10635); assay: qHTS Assay for Inhibitors and Substrates of Cytochrome P450 2D6 (AID 891); further: potency means the concentration at half of the fitted maximal effect; nearly all actives have a fitted effect of over 60% in size
# Procedure, shortened: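 Human CYP2D6 (5 nM) with 30 uM Luciferin-ME EGE (at Km) in 100 mM KPO4, compound preincubated 10 min, then NADPH regeneration system for 60 min at room temperature. Luciferin read by luminescence; normalized to 1.43 uM quinidine.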
# [10] = molecular target: Muscarinic acetylcholine receptor M1 (Rattus norvegicus) (UniProt P08482); assay: qHTS Assay for Antagonists of Acetylcholine Muscarinic M1 Receptor: Measurement of IP-One Response (AID 944); further: potency means the concentration at half of the fitted maximal effect; nearly all actives have a fitted effect of over 75% in size
# Procedure, shortened: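 CHO cells expressing rat M1 receptor, recovered overnight, were pre-incubated 10 min with compound, then stimulated 30 min with carbachol at EC80 (200 nM) in LiCl-containing buffer, pH 7.4. IP1 accumulation was read by HTRF (620/665 nm).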
# [11] = molecular target: Pyruvate kinase (Leishmania mexicana) (UniProt Q27686); assay: qHTS Validation Assay for Inhibitors of Leishmania Mexicana Pyruvate Kinase (AID 945)
# Procedure, shortened: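 An endpoint luciferase assay: 0.2 nM LmPYK E451W turns over 0.5 mM PEP with 0.1 mM ADP for 1 h at room temperature, pH 7.2, before PKLight addition. Values are normalized to DMSO-only wells.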
# [12] = molecular target: Pyruvate kinase PKM (Homo sapiens) (UniProt P14618); assay: qHTS Assay for Activators of Human Muscle Pyruvate Kinase (AID 954; active means well fitted curve in the direction sought with a large enough effect, not every such curve was filed as active)
# Procedure, shortened: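 Luminescence from a luciferase ATP-detection/stop reagent reported PKM2 activity. Reactions contained 0.1 nM purified human enzyme, 0.5 mM PEP, 0.1 mM ADP and 7 mM MgCl2 at pH 7.2, run 1 h at RT.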
# [13] = molecular target: Alpha-galactosidase A (Homo sapiens) (UniProt P06280); assay: Counterscreen for Glucocerebrosidase Inhibitors: qHTS Assay for Human alpha-Galactosidase at pH 4.5 (AID 992)
# Procedure, shortened: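 Enzyme at 2 nM final was combined with compound (0.7 nM to 77 uM) and 80 uM 4-methylumbelliferyl alpha-D-galactopyranoside in 50 mM citric acid, 0.005% Tween-20, pH 4.5. After 20 min at room temperature, fluorescence was read (Ex 365/Em 440 nm); AC50 came from Hill fits.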
# [14] = molecular target: alpha-glucosidase (Oryza sativa, rice) (UniProt Q653V4); assay: Counterscreen for Glucocerebrosidase Inhibitors: qHTS Assay for Rice alpha-Glucosidase at pH 5.0 (AID 997)
# Procedure, shortened: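 Rice alpha-glucosidase (4 nM final) with 400 uM 4-methylumbelliferyl-alpha-D-glucopyranoside in citrate buffer pH 5.0, 20 min at room temperature, stopped at pH 10; fluorescence 365/440 nm, compounds 0.7 nM–77 uM, AC50 from Hill fits.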
# [15] = Validation of Assay for Modulators of Lamin A Splicing (AID 1459; active means well fitted curve in the direction sought with a large enough effect in the signal ratio; the % refers to the signal ratio;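 further: cells exposed to compound for two days before reading; ratio rise marks activators and ratio drop marks inhibitors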)
# Procedure, shortened: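 S3 HeLa cells stably expressing a lamin A-EGFP splicing minigene and DsRed2 were seeded at 600 cells/well in Opti-MEM with 2% FBS, pin-dosed, and incubated 48 hrs at 37 °C, 5% CO2. Laser-scanning cytometry (488 nm) gave GFP/RFP total intensity ratio.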
# [16] = qHTS Assay for Lipid Storage Modulators (AID 1519; calls by dose curve); details: Drosophila S3 cells, BODIPY lipid droplet/cell ratio, laser cytometry, cells loaded with oleic acid
# Procedure, shortened: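 Cells seeded at 5,000 per well were treated with compounds over a concentration series and loaded with oleic acid (400 uM, as added). Lipid droplet fluorescence (488 nm excitation, 500-530 nm channel) was read by laser-scanning cytometry and normalized to 20 uM Triacsin C.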
# [17] = molecular target: DNA repair nuclease/redox regulator APEX1 (Homo sapiens) (UniProt P27695); assay: qHTS Validation Assay for Inhibitors of the Human Apurinic/apyrimidinic Endonuclease 1 (APE1) (AID 1705;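 further: TAMRA fluorescence gain over two minutes as APE1 cuts a quenched THF abasic duplex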)
# Procedure, shortened: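 Human APE1 was preincubated with compound for 15 min at room temperature, then 50 nM (final) THF-abasic double-stranded DNA substrate bearing 5'-TAMRA and 3'-BHQ-2 was added. Incision-driven fluorescence rise (ex 525/em 598 nm) was read kinetically.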
# [18] = Counterscreen for APE1 Inhibitors: Fluorescent Dye Displacement Validation Assay (AID 1707)
# Procedure, shortened: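 Thiazole Orange displacement from dsDNA: 250 nM ThO with 50 nM TAMRA-labelled abasic-site (tetrahydrofuran) duplex in 50 mM Tris-HCl pH7.5, 50mM NaCl, 2 mM MgCl2, 0.01% Tween-20. Loss of endpoint fluorescence (ex 480 nm, em 540 nm) flags DNA binders.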
# [19] = molecular target: Endonuclease 4 (Escherichia coli (strain K12)) (UniProt P0A6C1); assay: Counterscreen for APE1 Inhibitors: qHTS Validation Assay for Inhibitors of Endonuclease IV (AID 1708)
# Procedure, shortened: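 Enzymatic AP-site incision assay using a double-stranded THF substrate labelled with TAMRA and BHQ-2; released fluorescence signals activity. Enzyme 2 nM, substrate 50 nM, 15 min compound preincubation.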
# [20] = qHTS for differential inhibitors of proliferation of Plasmodium falciparum line 7G8 (AID 1815);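 further: potency means the concentration at half of the fitted maximal effect; parasite growth measured after three days of incubation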
# [21] = qHTS for differential inhibitors of proliferation of Plasmodium falciparum line D10 (AID 1877);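 further: parasites grown with compound for 72 h before DNA staining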
# [22] = qHTS for differential inhibitors of proliferation of Plasmodium falciparum line W2 (AID 1883); details: Potency: Plasmodium falciparum W2 proliferation inhibition;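 further: potency means the concentration at half of the fitted maximal effect; parasites grown with compound for 72 h before lysis and staining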
# [23] = molecular target: Ferritin light chain (Equus caballus) (UniProt P02791); assay: qHTS Validation Assay for Identification of Novel General Anesthetics (AID 2323)
# Procedure, shortened: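 Competitive displacement of profluorescent 1-aminoanthracene (1-AMA, 50% saturated solution in PBS) from 10 uM horse-spleen apoferritin. Compounds incubated 10 min at room temperature; fluorescence read at 380 nm excitation/535 nm emission, normalized to free 1-AMA and complex, fitted with four-parameter Hill equation.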
# [24] = molecular target: ATP-dependent DNA helicase Q1 (Homo sapiens) (UniProt P46063); assay: qHTS Validation Assay for Inhibitors of RecQ-Like Dna Helicase 1 (RECQ1) (AID 2353)
# Procedure, shortened: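 50 nM RECQ1T1 preincubated 15 min with compound in Tris pH 8.0 buffer with MgCl2, DTT, Tween-20 and 2.5 ug/ml poly(dI-dC); started with 200 nM TAMRA/BHQ-2 forked duplex and 2 mM ATP. Unwinding read as fluorescence (525/598 nm), two reads 2 h apart.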
# [25] = Cytometric Cell-Based qHTS for Inhibitors of the mTORC1 Signaling Pathway in MEF (Tsc2-/-, p53-/-) Cells (AID 2660);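 further: Tsc2 and p53 null MEFs carrying empty vector with compound for 24 h; percent of cells above a phospho-rpS6 to PI ratio cutoff in each well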
# Procedure, shortened: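 Readout: Alexa-488 phospho-rpS6 (Ser235/236) intensity divided by PI intensity, thresholded against 7.5 nM rapamycin wells and reported as % positive cells. PI cell count served as the viability measure. Compound exposure was 24 hrs at 37 degree Celsius.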
# [26] = High Content Imaging Cell-Based qHTS for Inhibitors of the mTORC1 Signaling Pathway in MEF (Tsc2-/-, p53-/-) Cells (AID 2666); details: at 38.3 µM (top of the series);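 further: percent of cells scored positive for phospho-rpS6 Ser235/236 immunostaining by imaging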
# Procedure, shortened: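 Cells were plated, dosed with compound after 24 hrs, and incubated another 24 hrs at 37 degree Celsius. Fixed cells were immunostained for phospho-rpS6 Ser235/236 and counterstained, and the normalized signal was scored as % active cells against rapamycin and DMSO controls.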
# [27] = High Content Imaging Cell-Based qHTS for Inhibitors of the mTORC1 Signaling Pathway in MEF Cells (AID 2667);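 further: Tsc2-/- p53-/- MEFs stably re-expressing wild-type Tsc2 exposed 24 h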
# Procedure, shortened: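 Immunofluorescence for rpS6 phosphorylation in MEFs of Tsc2-/-, p53-/- background rescued with WT Tsc2. Compound exposure lasted 24 hrs. Inhibition was scored against rapamycin-treated control wells.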
# [28] = Cytometry Cell-Based qHTS for Inhibitors of the mTORC1 Signaling Pathway in MEF cells (AID 2668);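 further: Tsc2-/- p53-/- mouse embryonic fibroblasts stably re-expressing wild-type Tsc2; percent cells positive for phospho-rpS6 Ser235/236 relative to propidium iodide stain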
# Procedure, shortened: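 WT MEFs (Tsc2-/-, p53-/- stably re-expressing WT Tsc2) in DMEM + 10% FBS received compounds 24 hrs after plating, for 24 hrs at 37 degree Celsius. Fixed cells stained with Alexa-488 anti-phospho-rpS6 Ser235/236 and propidium iodide; laser-scanning cytometry read-out.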
# [29] = Validation screen for small molecules that induce DNA re-replication in MCF 10A normal breast cells (AID 463097); further: nearly all actives have a fitted effect of over 60% in size
# Procedure, shortened: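 Readout: Hoechst nuclear fluorescence intensity, 405 ex / 500-530 em, by scanning plate imager; re-replication scored as increase in nuclei with elevated DNA content. Cells exposed to compound 48 hr, 37 C, 5% CO2 beforehand.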
# [30] = molecular target: Ubiquitin carboxyl-terminal hydrolase 2 (Homo sapiens) (UniProt O75604); assay: qHTS Validation Assay for Inhibitors of Ubiquitin-specific Protease USP2a Using CHOP2 as the Reporter (AID 463106)
# Procedure, shortened: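 10nM USP2 core + cpd, 30min RT; add 25nM Ub-CHOP2/25nM substrate; 60min RT; FI 485/531nm. Buffer Tris pH 8.0, CaCl2, BME, CHAPS. Norm. to NEM = 100% inhibition; time-zero read flags fluorescent artifacts.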
# [31] = molecular target: DNA polymerase III PolC-type (Bacillus subtilis (strain 168)) (UniProt P13267); assay: qHTS Validation Assay for the Inhibitors of DNA Replication in Gram-Positive Bacteria (AID 485295);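 further: PicoGreen fluorescence of double-stranded DNA made on primed circular M13 template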
# Procedure, shortened: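 Reconstituted B. subtilis holoenzyme (Pol III, beta clamp, SSB, primase) was preincubated with compound at room temperature, then given single-stranded circular M13Gori plus dNTPs and NTPs. EDTA-containing PicoGreen stopped the reaction, and dsDNA product was read by fluorescence.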
# [32] = molecular target: Tumor susceptibility gene 101 protein (Homo sapiens) (UniProt Q99816); assay: qHTS Validation Assay for Iinhibitors of HIV-1 Budding by Blocking the Interaction of PTAP/TSG101 (AID 485342; calls by dose curve)
# Procedure, shortened: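 Tsg101 binding domain (10 uM final) in pH 7.5 HEPES/NaCl/Tween 20/EDTA/TCEP buffer was mixed with pin-transferred compounds, then FITC-labeled PTAP peptide (50 nM final) was added; after 20 min at r.t., fluorescence polarization was read.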
# [33] = qHTS Validation Assay to Find Inhibitors of Chronic Active B-Cell Receptor Signaling (AID 485345; active means well fitted curve in the direction sought with a large enough effect in the main read-out, with a control signal flat, not every such curve was filed as active)
# Procedure, shortened: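 Read-out: ratio of filter-corrected green (IkappaBalpha fusion) to red (native) luciferase signal in doxycycline-induced TMD8 cells after 4 h at 37C. Titration spanned 46 uM–3 nM; Data were normalised to basal cells and 10 uM MG-132 wells.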
# Chain of Cytochrome P450 1A2 (Homo sapiens) (P05177 whole entry, looked up): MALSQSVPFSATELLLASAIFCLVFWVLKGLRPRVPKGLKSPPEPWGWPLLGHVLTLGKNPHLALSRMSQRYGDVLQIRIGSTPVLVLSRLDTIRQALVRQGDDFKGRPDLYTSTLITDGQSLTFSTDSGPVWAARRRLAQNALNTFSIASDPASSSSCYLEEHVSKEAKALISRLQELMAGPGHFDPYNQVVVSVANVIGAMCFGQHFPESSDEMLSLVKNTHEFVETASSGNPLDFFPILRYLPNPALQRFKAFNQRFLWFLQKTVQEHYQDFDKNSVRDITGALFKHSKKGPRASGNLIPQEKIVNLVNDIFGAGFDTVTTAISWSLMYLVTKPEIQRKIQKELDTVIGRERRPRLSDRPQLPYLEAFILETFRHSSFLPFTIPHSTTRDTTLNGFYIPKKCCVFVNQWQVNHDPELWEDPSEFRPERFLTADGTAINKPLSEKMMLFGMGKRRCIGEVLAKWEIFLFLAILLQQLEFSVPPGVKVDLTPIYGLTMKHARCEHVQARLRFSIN
# Chain of Pyruvate kinase PKM (Homo sapiens) (P14618 whole entry, looked up): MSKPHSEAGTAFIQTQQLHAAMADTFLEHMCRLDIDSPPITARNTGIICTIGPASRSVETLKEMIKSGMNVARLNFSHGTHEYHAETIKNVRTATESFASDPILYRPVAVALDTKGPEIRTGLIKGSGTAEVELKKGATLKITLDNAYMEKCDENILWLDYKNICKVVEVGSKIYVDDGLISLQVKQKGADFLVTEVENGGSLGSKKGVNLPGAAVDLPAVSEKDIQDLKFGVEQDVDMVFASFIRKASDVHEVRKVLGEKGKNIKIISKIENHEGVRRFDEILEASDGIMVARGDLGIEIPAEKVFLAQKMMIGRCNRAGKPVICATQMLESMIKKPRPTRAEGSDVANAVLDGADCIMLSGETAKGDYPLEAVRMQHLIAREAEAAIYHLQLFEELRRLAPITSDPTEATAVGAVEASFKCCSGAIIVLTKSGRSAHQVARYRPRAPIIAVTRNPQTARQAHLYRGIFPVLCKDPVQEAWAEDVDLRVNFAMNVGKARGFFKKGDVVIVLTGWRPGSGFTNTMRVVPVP
# Chain of Guanine nucleotide-binding protein G(i) subunit alpha-1 (Homo sapiens) (P63096 whole entry, looked up): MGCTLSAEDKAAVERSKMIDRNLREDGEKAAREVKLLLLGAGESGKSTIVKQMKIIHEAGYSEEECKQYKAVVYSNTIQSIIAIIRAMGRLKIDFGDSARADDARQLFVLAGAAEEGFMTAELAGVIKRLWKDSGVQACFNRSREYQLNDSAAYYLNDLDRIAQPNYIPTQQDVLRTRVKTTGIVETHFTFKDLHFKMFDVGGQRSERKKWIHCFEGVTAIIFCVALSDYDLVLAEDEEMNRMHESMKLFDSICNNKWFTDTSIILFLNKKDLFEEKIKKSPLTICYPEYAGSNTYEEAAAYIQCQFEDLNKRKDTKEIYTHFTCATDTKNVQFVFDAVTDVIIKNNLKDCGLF
# Chain of Cytochrome P450 3A4 (Homo sapiens) (P08684 whole entry, looked up): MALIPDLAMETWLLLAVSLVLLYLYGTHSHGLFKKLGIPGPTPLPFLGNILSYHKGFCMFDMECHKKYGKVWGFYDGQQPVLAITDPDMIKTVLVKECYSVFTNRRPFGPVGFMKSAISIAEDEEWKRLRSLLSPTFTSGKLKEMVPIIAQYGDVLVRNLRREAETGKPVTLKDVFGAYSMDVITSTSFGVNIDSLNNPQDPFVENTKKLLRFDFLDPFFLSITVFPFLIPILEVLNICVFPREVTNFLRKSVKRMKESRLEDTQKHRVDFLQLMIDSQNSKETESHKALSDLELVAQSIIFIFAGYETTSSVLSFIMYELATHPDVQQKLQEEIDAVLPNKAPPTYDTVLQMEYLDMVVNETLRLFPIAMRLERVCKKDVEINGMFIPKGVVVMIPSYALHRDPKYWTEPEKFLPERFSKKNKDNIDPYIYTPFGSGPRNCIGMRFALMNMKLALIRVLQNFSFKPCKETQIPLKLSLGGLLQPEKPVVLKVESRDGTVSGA
# Chain of Ferritin light chain (Equus caballus) (P02791 2-175 limits assumed): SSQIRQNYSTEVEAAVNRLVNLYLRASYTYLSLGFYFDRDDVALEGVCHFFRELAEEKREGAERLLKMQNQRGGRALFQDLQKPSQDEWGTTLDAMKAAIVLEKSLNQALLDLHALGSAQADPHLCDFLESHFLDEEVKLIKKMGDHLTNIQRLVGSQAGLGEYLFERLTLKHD
# Chain of Ubiquitin carboxyl-terminal hydrolase 2 (Homo sapiens) (O75604 whole entry, looked up): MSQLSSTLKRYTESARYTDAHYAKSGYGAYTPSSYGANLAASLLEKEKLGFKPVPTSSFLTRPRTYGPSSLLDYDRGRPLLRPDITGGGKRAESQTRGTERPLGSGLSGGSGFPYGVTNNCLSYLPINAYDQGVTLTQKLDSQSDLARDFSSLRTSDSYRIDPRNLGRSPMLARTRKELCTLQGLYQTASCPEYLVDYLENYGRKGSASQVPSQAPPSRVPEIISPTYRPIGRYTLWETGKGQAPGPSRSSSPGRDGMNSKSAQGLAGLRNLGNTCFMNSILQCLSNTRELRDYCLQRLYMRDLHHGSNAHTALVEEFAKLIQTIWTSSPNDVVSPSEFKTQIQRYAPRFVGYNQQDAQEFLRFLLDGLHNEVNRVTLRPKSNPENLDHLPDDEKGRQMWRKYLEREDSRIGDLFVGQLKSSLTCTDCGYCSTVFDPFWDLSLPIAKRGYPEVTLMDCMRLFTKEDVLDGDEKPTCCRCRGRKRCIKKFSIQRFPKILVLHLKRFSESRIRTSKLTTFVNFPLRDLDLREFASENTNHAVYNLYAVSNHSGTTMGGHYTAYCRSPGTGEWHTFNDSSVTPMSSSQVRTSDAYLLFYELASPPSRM
# Chain of DNA repair nuclease/redox regulator APEX1 (Homo sapiens) (P27695 whole entry, looked up): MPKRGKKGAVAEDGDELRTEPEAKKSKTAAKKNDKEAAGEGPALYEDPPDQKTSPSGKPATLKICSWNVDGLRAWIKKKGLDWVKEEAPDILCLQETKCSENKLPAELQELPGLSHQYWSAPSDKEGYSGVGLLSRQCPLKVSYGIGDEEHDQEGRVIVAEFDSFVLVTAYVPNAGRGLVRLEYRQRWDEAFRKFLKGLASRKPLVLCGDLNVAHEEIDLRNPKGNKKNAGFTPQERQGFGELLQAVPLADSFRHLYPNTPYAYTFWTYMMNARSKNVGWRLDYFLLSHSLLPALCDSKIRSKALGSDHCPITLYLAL
# Chain of Alpha-galactosidase A (Homo sapiens) (P06280 whole entry, looked up): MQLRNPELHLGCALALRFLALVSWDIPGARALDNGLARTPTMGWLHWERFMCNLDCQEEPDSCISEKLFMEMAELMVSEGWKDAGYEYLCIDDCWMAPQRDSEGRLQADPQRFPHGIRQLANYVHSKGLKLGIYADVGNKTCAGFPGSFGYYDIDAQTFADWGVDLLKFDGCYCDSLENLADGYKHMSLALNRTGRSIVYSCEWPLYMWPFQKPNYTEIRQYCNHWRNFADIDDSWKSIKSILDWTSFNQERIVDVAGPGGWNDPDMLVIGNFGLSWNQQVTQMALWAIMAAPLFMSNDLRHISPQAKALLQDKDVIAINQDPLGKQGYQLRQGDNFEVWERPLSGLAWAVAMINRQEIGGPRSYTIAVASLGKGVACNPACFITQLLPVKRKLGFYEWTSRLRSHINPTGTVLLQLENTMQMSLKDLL
# Chain of 3',5'-cyclic-AMP phosphodiesterase 4B (Homo sapiens) (Q07343 whole entry, looked up): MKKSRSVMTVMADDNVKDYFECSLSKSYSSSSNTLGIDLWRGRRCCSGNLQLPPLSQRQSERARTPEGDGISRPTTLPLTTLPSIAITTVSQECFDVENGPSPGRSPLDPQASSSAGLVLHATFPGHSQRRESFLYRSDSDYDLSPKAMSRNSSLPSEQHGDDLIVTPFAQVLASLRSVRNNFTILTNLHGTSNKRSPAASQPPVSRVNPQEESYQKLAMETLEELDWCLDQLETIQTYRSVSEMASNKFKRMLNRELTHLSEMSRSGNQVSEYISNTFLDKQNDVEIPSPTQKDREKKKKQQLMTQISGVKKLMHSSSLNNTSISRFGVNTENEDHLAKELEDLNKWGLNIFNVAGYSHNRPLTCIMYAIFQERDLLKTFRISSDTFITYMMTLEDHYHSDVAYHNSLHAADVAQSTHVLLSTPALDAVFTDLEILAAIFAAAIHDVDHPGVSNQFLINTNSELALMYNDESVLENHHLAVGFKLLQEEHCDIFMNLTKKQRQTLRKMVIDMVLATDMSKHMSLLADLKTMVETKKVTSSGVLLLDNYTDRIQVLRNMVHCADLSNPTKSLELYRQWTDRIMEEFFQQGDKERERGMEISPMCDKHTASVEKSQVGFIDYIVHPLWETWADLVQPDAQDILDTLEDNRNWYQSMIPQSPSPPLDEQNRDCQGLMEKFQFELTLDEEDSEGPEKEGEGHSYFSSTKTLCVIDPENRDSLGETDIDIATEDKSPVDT
# Chain of Cytochrome P450 2D6 (Homo sapiens) (P10635 whole entry, looked up): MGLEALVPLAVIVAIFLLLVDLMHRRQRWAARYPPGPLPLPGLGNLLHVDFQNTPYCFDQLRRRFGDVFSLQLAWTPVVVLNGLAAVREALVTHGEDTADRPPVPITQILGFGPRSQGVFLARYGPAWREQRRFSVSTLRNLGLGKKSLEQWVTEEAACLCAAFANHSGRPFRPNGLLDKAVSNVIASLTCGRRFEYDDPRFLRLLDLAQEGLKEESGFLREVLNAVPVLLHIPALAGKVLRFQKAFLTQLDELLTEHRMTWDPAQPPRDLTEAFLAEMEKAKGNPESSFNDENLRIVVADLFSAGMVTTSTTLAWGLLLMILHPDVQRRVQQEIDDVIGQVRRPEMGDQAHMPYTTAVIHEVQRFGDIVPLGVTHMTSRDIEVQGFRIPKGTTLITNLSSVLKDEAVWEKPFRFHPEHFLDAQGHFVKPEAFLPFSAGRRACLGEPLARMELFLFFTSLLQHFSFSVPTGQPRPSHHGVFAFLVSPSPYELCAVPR
structure (smiles),measurement,setting,value
C1CCC(N=C(NC23CC4CC(CC(C4)C2)C3)N2CCOCC2)CC1,"activity change, negative = inhibition",[1],8.68% (inactive)
same,Potency,[2],inactive
same,"activity, negative = inhibition",[3],17.1% (inactive)
same,Potency,[4],> 46 µM (inactive)
same,Potency,[5],inactive
same,Potency,[6],inactive
same,outcome,[7],inactive
same,Potency,[8],inactive
same,Potency,[9],0.631 µM (active)
same,Potency,[10],17.8 µM (active)
same,Potency,[11],inactive
same,outcome,[12],inactive
same,outcome,[13],inactive
same,outcome,[14],inactive
same,outcome,[15],inactive
same,"activity change, negative = inhibition",[16]; at 57.5 µM (top of the series),1.57% (inactive)
same,max response,[16]; measured here: cell count channel max response,-18.7%
same,max response,[16]; measured here: lipid channel max response,-17.8%
same,Potency,[17],inactive
same,Potency,[18],inactive
same,Potency,[19],inactive
same,Potency,[20],7.94 µM (active)
same,Potency,[21],inactive
same,Potency,[22],7.08 µM (active)
same,outcome,[23],inactive
same,Potency,[24],inactive
same,outcome,[25],inactive
same,outcome,[26],inactive
same,Potency,[27],inactive
same,Potency,[28],inactive
same,Potency,[29],inactive
same,Potency,[30],inactive
same,Potency,[31],inactive
same,outcome,[32],inactive
same,outcome,[33],inactive
